# NTR1 ag – NTR1 (human) agonism. NTR1-U2OS beta-arrestin-GFP spot imaging, agonist mode. activation, % at 20 µM. 330,000 compounds, 0.17% hits. AID 493036;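 active = activation at or above 40% of the spot to cytoplasm intensity ratio, with at least 20 cells analyzed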
# DSG3 Ab inh – inhibitors of pemphigus antibody binding to human desmoglein-3. 310,000 compounds, 0.48% hits. DSG3-coupled beads, scFv-anti-DSG3-GFP binding, flow cytometry; hits give low values. binding (percent of control), % at 10 µM. AID 588358. P32926;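 active = binding more than 3 SD below its plate's average and above zero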;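 also: hits lower antibody fragment binding to DSG3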
# Target sequence (P32926 whole entry, looked up, the tested form may be a part): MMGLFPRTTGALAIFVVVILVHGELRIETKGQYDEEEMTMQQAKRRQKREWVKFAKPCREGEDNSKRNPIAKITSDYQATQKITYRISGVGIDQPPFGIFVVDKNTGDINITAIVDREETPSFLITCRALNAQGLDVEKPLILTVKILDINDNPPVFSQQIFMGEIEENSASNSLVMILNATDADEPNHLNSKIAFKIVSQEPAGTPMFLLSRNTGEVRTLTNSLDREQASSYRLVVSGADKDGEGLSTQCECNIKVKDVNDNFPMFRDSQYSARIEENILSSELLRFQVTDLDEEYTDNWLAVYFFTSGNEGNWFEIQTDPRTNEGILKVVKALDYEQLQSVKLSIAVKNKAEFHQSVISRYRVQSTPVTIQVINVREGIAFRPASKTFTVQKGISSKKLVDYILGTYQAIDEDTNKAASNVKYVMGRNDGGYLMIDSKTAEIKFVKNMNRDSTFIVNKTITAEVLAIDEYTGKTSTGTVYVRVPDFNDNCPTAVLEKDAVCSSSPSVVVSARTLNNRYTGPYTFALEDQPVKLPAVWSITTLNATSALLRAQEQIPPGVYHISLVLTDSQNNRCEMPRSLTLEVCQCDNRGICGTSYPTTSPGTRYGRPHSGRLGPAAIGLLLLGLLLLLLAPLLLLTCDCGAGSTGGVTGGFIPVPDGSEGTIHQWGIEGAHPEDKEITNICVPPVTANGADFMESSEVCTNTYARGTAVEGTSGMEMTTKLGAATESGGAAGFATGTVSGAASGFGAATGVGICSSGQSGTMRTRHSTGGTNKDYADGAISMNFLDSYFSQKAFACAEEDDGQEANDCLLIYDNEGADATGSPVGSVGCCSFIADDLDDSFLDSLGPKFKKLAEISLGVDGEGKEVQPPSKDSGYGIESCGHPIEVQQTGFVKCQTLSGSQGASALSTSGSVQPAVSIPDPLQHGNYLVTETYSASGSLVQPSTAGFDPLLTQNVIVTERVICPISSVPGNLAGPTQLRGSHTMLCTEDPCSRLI
# AI-2 QS mod – Vibrio harveyi AI-2 quorum sensing modulation. activity change, % at 7.5 µM. 300,000 compounds, 0.4% hits. Vibrio harveyi JMH597 AI-2 luminescence/OD600 ratio, 9 h; hits give low values; strain lacks LuxN and CqsS sensors; 0 = neutral-control median; in the data active = activity change below about -75%, passing the limit was not always enough;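 also: luminescence divided by OD600 gain over 9 h not by final OD600 alone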
# VLA-4 inh – inhibition in a human VLA-4 binding assay; VLA-4 expressing cells, ligand binding flow cytometry; inhibition, % (about 7 µM as worked out from the volumes in the protocol); 330,000 compounds, 0.2% hits; in the data active = inhibition above about 50%
# A number is an active result; n = inactive; x = not tested or not shown. Only some compounds are listed: those with a hit (about 1.1% of all), similar ones and a draw of the others.
SMILES,NTR1 ag,DSG3 Ab inh,AI-2 QS mod,VLA-4 inh
O=C([C@@H]1CCCN1C1=NS(=O)(=O)c2ccccc21)N1CCN(c2ccccc2)CC1,x,n,x,x
CC(=O)Nc1cc(=O)c2cccnc2[nH]1,x,73,x,x
COc1ccc(-c2ccc3c(N)c(C(=O)c4cccc(OC)c4)sc3n2)cc1,n,n,n,n
O=C(CCN1C(=O)/C(=C/c2ccccc2)SC1=S)NNC(=O)c1cccnc1,n,x,n,n
CN1CCN(C(c2ccc(Br)cc2)c2cc(Cl)c3cccnc3c2O)CC1 (stereo unspecified),n,n,-141,n
CC(C)Oc1ccc(C2CC(=O)N(c3ccc(N(C)C)cc3)C2=O)cc1 (stereo unspecified),n,77,n,n
O=c1c2ccccc2sn1-c1ccc(F)cc1,n,42.5,x,n
O=C(COc1ccccc1F)N1N=C(c2cccs2)CC1c1ccco1 (stereo unspecified),n,n,x,x
O=C(COC(=O)c1ccc(O)cc1O)Nc1ccc(Cl)cn1,n,x,-83,n
Cc1ccc(Sc2ncccc2C(=O)O)c(C)c1,n,n,-87.6,n
C/C(=C\C(=O)c1ccc(Br)cc1)Nc1ccc(Cl)cc1,n,78.3,n,n
NS(=O)(=O)c1ccc(NC(=O)c2cc(-c3cccs3)nc3ccccc23)cc1,n,35.6,n,n
CC(=O)Nc1cccc(-c2csc(Nc3ccccn3)n2)c1,n,70,n,n
CC(C)CNC(=O)C(=O)NCc1ccccn1,n,15,n,n
Cc1cccc(NC(=O)NCc2ccc3[nH]c(C)cc3c2)c1,n,n,n,n
CC1CCN(C(=O)c2cc(-c3ccc(Cl)c(Cl)c3)on2)CC1,n,n,-80,n
CSCCC(NC(=O)c1ccc([N+](=O)[O-])cc1Cl)C(=O)OCC(=O)C12CC3CC(CC(C3)C1)C2 (stereo unspecified),n,n,n,n
N#C/C(=C/c1ccc(-c2cc([N+](=O)[O-])ccc2Cl)o1)C(N)=O,n,75.4,n,n
O=C(NCCc1c[nH]c2ccccc12)C(=O)Nc1ccccc1,n,64,n,n
OCc1ccc2c(c1)c(-c1ccc3c(c1)OCCO3)c(-c1ccccc1)n2-c1ccccc1,n,n,x,n
O=C(N/N=C/c1sc2ccccc2c1O)c1ccccc1,n,n,-81,n
CCOC(=O)C(CN1CCCC1)c1ccccc1 (stereo unspecified),n,n,n,n
COc1ccc(OC)c(N(CCN2C(=O)c3ccccc3C2=O)C(=O)C2CCC(=O)C2C)c1 (stereo unspecified),x,n,x,x
O=C(C[C@@H]1C[C@@H]2c3cc(NC(=O)C4CCOCC4)ccc3O[C@@H]2[C@H](CO)O1)NCc1ccccn1,x,n,x,x
Cc1ccc(Sc2ncccc2C(=O)O)cc1C,n,n,-85.7,n
SMILES,NTR1 ag,DSG3 Ab inh,AI-2 QS mod,VLA-4 inh
CN(C)c1ccc(/C=N/NS(=O)(=O)c2ccc(Br)cc2)cc1,n,n,-91.7,n
O=C(NCCCCCCNC(=O)OCc1ccccc1)OCc1ccccc1,x,6.8,x,x
CC(C)n1c(SCC(=O)Nc2nc3ccccc3s2)nc2c1c(=O)n(C)c(=O)n2C,n,87,n,n
CCOC(=O)c1ccc(S(=O)(=O)NCC(C)(C)N2CCOCC2)cc1,n,77,n,n
O=[N+]([O-])/C=C/c1c(OCc2ccccc2)ccc2ccccc12,61.3,n,n,n
CSCCC(NS(=O)(=O)c1ccc(Cl)cc1)C(=O)N1CCN(c2ccccc2)CC1 (stereo unspecified),x,-2.0,x,x
Cc1ncc(CO)c(/C=N/NC(=S)Nc2cccc(Cl)c2)c1O,n,n,n,n
CC(=O)N1C(=O)/C(=C2\SC(=S)N(c3c(C)n(C)n(-c4ccccc4)c3=O)C2=O)c2ccccc21,x,66.8,n,n
Cc1ccccc1NC(=O)Cc1nc(COC(=O)c2cccc([N+](=O)[O-])c2)cs1,n,78,n,n
CS(=O)(=O)N1CCN(c2ccc([N+](=O)[O-])c(NCc3cccnc3)c2)CC1,n,24.8,n,n
Cc1cc2cc(CNC(=O)NC3CCCCC3)ccc2[nH]1,n,73.7,n,n
COCCN(C(=O)COC(=O)C12CC3CC(CC(C3)C1)C2)c1c(N)n(Cc2ccccc2)c(=O)[nH]c1=O,x,n,x,x
COC(=O)c1csc(C2OC(CO)C(O)C2O)n1 (stereo unspecified),x,n,x,x
COc1ccccc1OCCC(=O)Nc1cccc(S(=O)(=O)N2CCOCC2)c1,n,n,x,n
Cc1ccc(-n2ncc3c(=O)[nH]c(SCC(=O)N4CCOCC4)nc32)cc1,n,n,n,n
O=C(/C=C/c1cc(Br)ccc1O)c1ccco1,47,n,n,n
COc1ccc(-c2sc3ccccc3c2-c2ccc(O)cc2)cc1,n,x,x,n
COc1cc(C(=O)NCC2CCCO2)ccc1OCc1ccc(Cl)cc1Cl (stereo unspecified),n,81.2,n,n
COc1ccc(NS(=O)(=O)c2ccc(C)c(C(=O)NCCCn3ccnc3)c2)cc1,x,n,x,x
COc1cc(/C=C/C(=O)OCC(=O)N(C)CC(=O)Nc2ccc(F)cc2)ccc1OC(F)F,n,n,x,n
CCOC(=O)c1ccccc1N/C=C/C(=O)c1ccccc1,n,35.9,n,n
Cc1cc(-c2cccc([N+](=O)[O-])c2)nc2ccc3ccccc3c12,n,-1.4,n,n
COc1ccccc1CCC(=O)NC1CCCN(c2ccc(C(F)(F)F)cn2)C1 (stereo unspecified),n,n,n,n
C/C=C\C=C/C(=O)Nc1cccc(C2=NOC3(C2)C[C@@H](C(N)=O)N(C(=O)/C=C/C=C\C)C3)c1 (stereo partly specified),n,68,n,n
O=C1c2ccccc2C(=O)N1Cc1nn2c(-c3ccc(Cl)cc3)nnc2s1,n,59,n,n
SMILES,NTR1 ag,DSG3 Ab inh,AI-2 QS mod,VLA-4 inh
Cc1cccc(-c2noc(CN(C)C(=O)c3ccco3)n2)c1,n,n,n,n
CC(=O)c1cccc(NC(=O)Cn2cnc(S(=O)(=O)N3CCC(C)CC3)c2)c1,n,82.4,n,n
CN(C)c1nc(N)ncc1-c1ccc(Oc2ccccc2)cc1,n,79,n,n
Cc1ccc2c(c1)C(=O)N(CCCCO)C2=O,n,69.4,n,n
O=C(C(=O)N1CCCCC1)c1cn(CC(=O)N2CCCCCC2)c2ccccc12,n,x,n,n
Cc1cccc(C(=O)Nc2ccc(C(=O)c3ccncc3)cc2)c1,x,n,x,x
CN(CC(=O)Nc1cc(Cl)ccc1-n1cncn1)Cc1ccccc1N1CCOCC1,x,n,x,x
CCN(CC)C(=O)NCc1c(C)cc(C)cc1C,n,n,n,n
COc1ccc(CCC(=O)Nc2ccc(S(=O)(=O)Nc3ncccn3)cc2)cc1,n,n,x,n
COc1ccc2c(c1)[nH]c1c(N3CCN(Cc4ccc5c(c4)OCO5)CC3)ncnc12,43.4,n,n,n
Cc1ccc(CNC(=O)c2ccc(N3CCC4(CC3)CC(c3ccccc3)=NO4)c(NC(=O)c3ccc(Cl)c([N+](=O)[O-])c3)c2)cc1,n,n,n,n
O=c1c2ccc(F)cc2sn1-c1ccccc1,x,50.1,x,x
COc1ccc(CNc2ccc(Br)cc2)cc1,n,n,n,n
O=C(CCS(=O)(=O)c1ccccc1)Nc1nc(-c2cccs2)cs1,n,69,n,n

# Screening results as filed in PubChem BioAssay.
